From the supplement of paper PMC10849652
About 7,900 targets were measured; listed, in parts, are those with a hit and a random draw of the rest. About 0.6% of all pairs of compound and target were hits. Values without a mark were called inactive.

Legend:
Assay in all cases: log2 fold change, soluble protein after heating vs DMSO (PISA); higher = thermal stabilisation; K562 cells, 10 uM, 30 min; active = over 0.2 and 3.5 SD of the protein, either way, in both replicates (recomputed)
[1] = compound: C1COCCN1CCN2C3=CC=CC=C3N=C2NC(=O)C4=CC(=CC=C4)[N+](=O)[O-] [IRAK-1-4 Inhibitor I]
In short: (§1)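 K562 cells at 2×10^6 cells/mL were treated for 30 min with 10 μM compound, and aliquots were heated for 3 min over 48°C-58°C before pooling. Extraction used PBS with 0.5% NP-40 at 4°C, and soluble protein was the supernatant after 21,000xg for 90 min, measured by TMTpro 16plex LC-MS/MS with channel sums equalised. Thermal stability values, relative to control samples and from duplicates, are log2 fold changes.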

[2] = compound: C=CC(=O)N1CCC[C@@H](n2nc(-c3ccc(Oc4ccccc4)cc3)c3c(N)ncnc32)C1 [ibrutinib]
In short: as §1

[3] = compound: CC(=O)c1cnc2ccc(-c3cc(Cl)c(O)c(Cl)c3)nc2c1N[C@H]1CC[C@H](CN(C)C)CC1
In short: as §1

[4] = compound: CC(C)(C)Cn1c(N)nc2ccc(-c3[nH]c(C(C)(C)C)nc3-c3ccc(F)cc3)nc21 [ralimetinib]
In short: as §1

[5] = compound: CC(C)(O)CC(=O)NCCn1ccc2ncnc(Nc3ccc(Oc4cccc(C(F)(F)F)c4)c(Cl)c3)c21
In short: as §1

[6] = compound: CC(C)C1=C2N=C(C=C(N2N=C1)NCC3=CC=CC=C3)NCCCCCCN
In short: as §1

[7] = compound: CC(C)C[C@@H](C=O)NC(=O)[C@H](CC(C)C)NC(=O)[C@H](CC(C)C)NC(=O)OCc1ccccc1
In short: as §1

[8] = compound: CC(C)N(C[C@H]1O[C@@H](n2cnc3c(N)ncnc32)[C@H](O)[C@@H]1O)[C@H]1C[C@@H](CCc2nc3cc(C(C)(C)C)ccc3[nH]2)C1 [pinometostat]
In short: as §1

[9] = compound: CC1=C(C(CC(=O)N1)C2=CC=C(C=C2)C(F)(F)F)C(=O)NC3=C(C=C4C(=C3)C=NN4)F
In short: as §1

[10] = compound: CC1=C(C2=C(C=C1)C(=O)C3=CC=CC=C3N2CCCN)C
In short: as §1

Chain of UniProt Q4G0T1 (Q4G0T1 whole entry, looked up): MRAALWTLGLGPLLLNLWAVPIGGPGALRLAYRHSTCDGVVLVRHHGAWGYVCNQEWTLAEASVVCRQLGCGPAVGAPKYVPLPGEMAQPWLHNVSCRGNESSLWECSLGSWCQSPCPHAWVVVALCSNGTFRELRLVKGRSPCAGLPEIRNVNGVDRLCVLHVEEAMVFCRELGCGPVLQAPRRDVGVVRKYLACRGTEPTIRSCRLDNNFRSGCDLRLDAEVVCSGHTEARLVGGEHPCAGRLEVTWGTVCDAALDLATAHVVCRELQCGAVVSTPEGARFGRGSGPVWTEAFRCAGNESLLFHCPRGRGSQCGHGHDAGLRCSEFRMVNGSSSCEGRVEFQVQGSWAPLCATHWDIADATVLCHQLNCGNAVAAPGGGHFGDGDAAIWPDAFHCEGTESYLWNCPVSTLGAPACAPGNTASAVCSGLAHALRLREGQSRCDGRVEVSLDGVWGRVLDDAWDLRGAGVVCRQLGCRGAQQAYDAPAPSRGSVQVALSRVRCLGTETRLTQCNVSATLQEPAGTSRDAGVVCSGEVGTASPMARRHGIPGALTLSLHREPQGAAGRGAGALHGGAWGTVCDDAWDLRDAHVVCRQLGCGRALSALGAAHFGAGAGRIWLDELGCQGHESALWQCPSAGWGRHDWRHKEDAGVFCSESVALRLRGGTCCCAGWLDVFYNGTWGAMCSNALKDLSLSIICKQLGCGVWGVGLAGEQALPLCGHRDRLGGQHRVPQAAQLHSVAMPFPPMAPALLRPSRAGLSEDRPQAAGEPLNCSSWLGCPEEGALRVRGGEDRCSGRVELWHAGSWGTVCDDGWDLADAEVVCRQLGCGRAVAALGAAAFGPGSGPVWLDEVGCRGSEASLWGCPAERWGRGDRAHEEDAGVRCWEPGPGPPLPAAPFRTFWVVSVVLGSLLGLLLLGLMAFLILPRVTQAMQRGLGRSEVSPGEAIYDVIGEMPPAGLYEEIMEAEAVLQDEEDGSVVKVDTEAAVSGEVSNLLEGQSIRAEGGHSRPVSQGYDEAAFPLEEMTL
Chain of UniProt P49914 (P49914 whole entry, looked up): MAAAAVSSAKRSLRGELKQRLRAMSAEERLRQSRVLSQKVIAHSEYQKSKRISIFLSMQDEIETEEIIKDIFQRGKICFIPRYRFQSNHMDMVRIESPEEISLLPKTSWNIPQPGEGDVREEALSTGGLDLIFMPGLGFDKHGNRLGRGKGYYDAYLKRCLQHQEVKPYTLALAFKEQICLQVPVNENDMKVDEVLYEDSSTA
Chain of UniProt Q9NRP0 (Q9NRP0 whole entry, looked up): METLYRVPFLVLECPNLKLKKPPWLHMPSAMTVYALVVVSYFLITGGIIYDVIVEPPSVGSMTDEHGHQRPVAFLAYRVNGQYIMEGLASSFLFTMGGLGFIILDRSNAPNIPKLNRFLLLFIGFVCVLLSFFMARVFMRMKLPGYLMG
Chain of UniProt P84157 (P84157 whole entry, looked up): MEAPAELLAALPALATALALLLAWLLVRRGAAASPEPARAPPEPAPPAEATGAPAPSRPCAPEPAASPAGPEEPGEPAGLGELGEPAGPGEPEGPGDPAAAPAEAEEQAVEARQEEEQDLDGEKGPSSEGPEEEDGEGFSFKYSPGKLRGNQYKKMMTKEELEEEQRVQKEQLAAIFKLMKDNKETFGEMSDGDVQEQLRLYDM
Chain of UniProt O60934 (O60934 whole entry, looked up): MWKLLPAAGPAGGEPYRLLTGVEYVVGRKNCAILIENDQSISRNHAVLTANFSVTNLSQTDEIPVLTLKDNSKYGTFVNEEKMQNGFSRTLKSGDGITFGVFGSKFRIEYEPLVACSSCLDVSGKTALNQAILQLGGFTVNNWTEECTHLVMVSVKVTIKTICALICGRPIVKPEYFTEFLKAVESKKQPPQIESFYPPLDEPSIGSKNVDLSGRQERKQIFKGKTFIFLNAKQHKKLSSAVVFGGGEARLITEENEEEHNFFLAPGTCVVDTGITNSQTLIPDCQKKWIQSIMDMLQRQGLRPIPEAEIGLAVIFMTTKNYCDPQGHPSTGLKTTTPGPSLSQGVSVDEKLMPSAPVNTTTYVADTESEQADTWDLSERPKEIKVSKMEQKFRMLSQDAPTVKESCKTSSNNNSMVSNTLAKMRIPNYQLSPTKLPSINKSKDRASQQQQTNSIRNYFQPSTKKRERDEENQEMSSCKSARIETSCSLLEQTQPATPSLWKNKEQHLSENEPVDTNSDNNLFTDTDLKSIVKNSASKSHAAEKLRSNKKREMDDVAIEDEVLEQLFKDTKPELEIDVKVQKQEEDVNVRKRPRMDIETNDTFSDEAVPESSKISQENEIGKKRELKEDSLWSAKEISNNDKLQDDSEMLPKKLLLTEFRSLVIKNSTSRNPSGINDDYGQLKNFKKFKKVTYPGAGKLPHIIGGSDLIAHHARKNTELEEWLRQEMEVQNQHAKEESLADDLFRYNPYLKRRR
Chain of UniProt Q96IV0 (Q96IV0 whole entry, looked up): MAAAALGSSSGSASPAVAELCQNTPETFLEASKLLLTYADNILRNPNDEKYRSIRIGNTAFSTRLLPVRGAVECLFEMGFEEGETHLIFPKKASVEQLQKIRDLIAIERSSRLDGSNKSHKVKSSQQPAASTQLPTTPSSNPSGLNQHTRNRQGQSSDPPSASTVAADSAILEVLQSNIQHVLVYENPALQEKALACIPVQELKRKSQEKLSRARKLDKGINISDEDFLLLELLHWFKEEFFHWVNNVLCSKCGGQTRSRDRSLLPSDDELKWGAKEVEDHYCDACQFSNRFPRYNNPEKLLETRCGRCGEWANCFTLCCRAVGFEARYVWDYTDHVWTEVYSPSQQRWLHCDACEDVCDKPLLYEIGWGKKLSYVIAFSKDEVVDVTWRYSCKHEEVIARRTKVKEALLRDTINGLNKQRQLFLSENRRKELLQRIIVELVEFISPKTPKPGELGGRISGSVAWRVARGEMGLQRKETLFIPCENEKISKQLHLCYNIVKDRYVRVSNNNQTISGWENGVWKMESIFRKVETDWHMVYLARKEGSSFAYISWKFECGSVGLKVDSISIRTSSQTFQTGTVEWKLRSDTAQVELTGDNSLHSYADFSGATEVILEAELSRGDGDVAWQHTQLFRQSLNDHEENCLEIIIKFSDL
Chain of UniProt Q9HAN9 (Q9HAN9 whole entry, looked up): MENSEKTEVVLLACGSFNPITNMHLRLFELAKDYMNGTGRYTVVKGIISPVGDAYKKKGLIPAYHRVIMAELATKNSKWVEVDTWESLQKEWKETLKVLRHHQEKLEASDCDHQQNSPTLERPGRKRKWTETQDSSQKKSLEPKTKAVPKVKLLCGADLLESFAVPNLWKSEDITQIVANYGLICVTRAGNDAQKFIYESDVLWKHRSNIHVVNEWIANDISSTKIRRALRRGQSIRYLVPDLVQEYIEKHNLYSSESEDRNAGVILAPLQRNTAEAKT
Chain of UniProt O75607 (O75607 whole entry, looked up): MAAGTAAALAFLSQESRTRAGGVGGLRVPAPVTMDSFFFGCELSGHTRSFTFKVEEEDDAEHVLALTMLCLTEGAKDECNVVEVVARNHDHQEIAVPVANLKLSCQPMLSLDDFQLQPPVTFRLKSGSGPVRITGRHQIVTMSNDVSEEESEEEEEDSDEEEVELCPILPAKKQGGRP
Chain of UniProt O60890 (O60890 whole entry, looked up): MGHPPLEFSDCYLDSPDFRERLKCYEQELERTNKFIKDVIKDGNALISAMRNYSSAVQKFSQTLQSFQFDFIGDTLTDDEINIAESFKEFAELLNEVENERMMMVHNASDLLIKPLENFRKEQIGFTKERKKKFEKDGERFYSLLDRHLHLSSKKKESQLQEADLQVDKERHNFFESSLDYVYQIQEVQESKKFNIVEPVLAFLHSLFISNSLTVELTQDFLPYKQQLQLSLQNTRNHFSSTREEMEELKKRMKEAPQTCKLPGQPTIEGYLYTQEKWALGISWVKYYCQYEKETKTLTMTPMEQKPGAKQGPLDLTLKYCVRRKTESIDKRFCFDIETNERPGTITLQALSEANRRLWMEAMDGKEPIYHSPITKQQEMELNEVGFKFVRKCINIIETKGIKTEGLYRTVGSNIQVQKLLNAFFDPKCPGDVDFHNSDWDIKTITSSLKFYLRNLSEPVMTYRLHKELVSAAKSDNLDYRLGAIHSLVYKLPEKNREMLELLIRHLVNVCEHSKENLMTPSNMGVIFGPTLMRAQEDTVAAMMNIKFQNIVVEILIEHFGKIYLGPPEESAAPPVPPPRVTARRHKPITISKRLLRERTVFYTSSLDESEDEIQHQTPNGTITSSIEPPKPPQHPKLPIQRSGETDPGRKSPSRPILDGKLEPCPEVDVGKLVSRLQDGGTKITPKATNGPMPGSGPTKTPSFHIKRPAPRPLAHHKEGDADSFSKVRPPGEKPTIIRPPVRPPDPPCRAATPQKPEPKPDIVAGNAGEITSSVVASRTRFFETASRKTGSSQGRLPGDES
Chain of UniProt Q9Y2X3 (Q9Y2X3 whole entry, looked up): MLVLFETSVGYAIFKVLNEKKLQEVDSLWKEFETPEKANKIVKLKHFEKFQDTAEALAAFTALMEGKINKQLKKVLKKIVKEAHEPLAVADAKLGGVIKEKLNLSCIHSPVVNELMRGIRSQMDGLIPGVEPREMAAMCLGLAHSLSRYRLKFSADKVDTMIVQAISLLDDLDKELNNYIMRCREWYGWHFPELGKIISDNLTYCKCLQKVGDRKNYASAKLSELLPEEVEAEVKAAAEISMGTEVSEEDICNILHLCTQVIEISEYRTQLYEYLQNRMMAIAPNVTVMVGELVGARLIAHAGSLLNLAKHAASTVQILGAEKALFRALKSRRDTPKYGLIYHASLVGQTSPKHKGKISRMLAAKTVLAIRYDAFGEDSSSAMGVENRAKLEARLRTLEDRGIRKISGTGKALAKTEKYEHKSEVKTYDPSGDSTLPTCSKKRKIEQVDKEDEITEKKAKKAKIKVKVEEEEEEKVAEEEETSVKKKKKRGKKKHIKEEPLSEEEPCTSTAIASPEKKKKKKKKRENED
Chain of UniProt Q9Y605 (Q9Y605 whole entry, looked up): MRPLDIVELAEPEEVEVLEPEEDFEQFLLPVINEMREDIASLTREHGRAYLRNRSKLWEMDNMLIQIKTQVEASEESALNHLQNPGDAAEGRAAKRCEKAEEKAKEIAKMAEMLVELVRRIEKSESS

Row | Target | log2 fold change [1] | log2 fold change [2] | log2 fold change [3] | log2 fold change [4] | log2 fold change [5] | log2 fold change [6] | log2 fold change [7] | log2 fold change [8] | log2 fold change [9] | log2 fold change [10]
1 | NGLY1 (UniProt Q96IV0) | -0.091 | -0.052 | -0.059 | 0.018 | -0.07 | -0.071 | 0.036 | 0.088 | 0.04 | 0.123
2 | MINK1 (UniProt Q8N4C8) | -0.018 | 0.038 | -0.715 (active) | -0.081 | 0.053 | 0.021 | 0.044 | 0.049 | -0.017 | 0.061
3 | PAK1 isoform 2 (UniProt Q13153) | 0.018 | 0.048 | 0.158 | -0.066 | -0.025 | 0 | -0.046 | -0.038 | 0.192 | 0.051
4 | NSDHL (UniProt Q15738) | 0.004 | 0.193 | -0.049 | -0.01 | 0.173 | -0.084 | -0.024 | -0.078 | -0.021 | 0.056
5 | OXSM (UniProt Q9NWU1) | 0.032 | 0.064 | 0.017 | 0.008 | 0.031 | 0.041 | -0.025 | -0.067 | -0.023 | -0.011
6 | NA, A0A2R8Y3M9 | 0.087 | 0.215 | -0.207 | -0.08 | – | – | 0.056 | -0.001 | 0.253 | –
7 | NA isoform 3 (UniProt Q4G0T1) | 0.007 | -0.1 | -0.146 | -0.118 | – | -0.022 | 0.155 | -0.043 | 0.079 | -0.109
8 | MSH3 (UniProt P20585) | -0.001 | -0.002 | 0.054 | -0.053 | 0.01 | 0.068 | 0.056 | 0.043 | 0.023 | 0.27 (active)
9 | NOP58 (UniProt Q9Y2X3) | -0.06 | 0.039 | -0.117 | -0.008 | 0.06 | 0.052 | 0.117 | 0.128 | -0.035 | -0.029
10 | NME7 (UniProt Q9Y5B8) | 0.056 | -0.054 | -0.038 | 0.095 | -0.116 | -0.066 | 0.059 | 0.065 | – | -0.086
11 | OGFR (UniProt Q9NZT2) | -0.023 | 0.001 | -0.235 | -0.014 | 0.109 | -0.028 | -0.008 | 0.149 | 0.036 | 0.044
12 | NCOR1 (UniProt O75376) | 0.052 | 0.078 | -0.46 (active) | 0.01 | 0.011 | 0.055 | 0.022 | 0.05 | -0.084 | 0.093
13 | OPHN1 (UniProt O60890) | -0.086 | -0.145 | -0.021 | -0.033 | -0.146 | 0.12 | -0.042 | -0.062 | -0.034 | 0.069
14 | OVCA2 (UniProt Q8WZ82) | -0.087 | 0.023 | -0.019 | -0.1 | – | – | 0.095 | 0.021 | 0.044 | –
15 | MTHFS (UniProt P49914) | -0.003 | -0.01 | -0.009 | -0.09 | -0.095 | -0.009 | 0.007 | -0.03 | -0.044 | 0.031
16 | MRFAP1 (UniProt Q9Y605) | 0.218 | -0.017 | 0.206 | -0.022 | – | -0.056 | 0.437 | -0.016 | 0.28 | -0.339

Row | Target | log2 fold change [1] | log2 fold change [2] | log2 fold change [3] | log2 fold change [4] | log2 fold change [5] | log2 fold change [6] | log2 fold change [7] | log2 fold change [8] | log2 fold change [9] | log2 fold change [10]
17 | NMNAT1 (UniProt Q9HAN9) | -0.007 | 0.073 | 0.05 | 0.18 | 0.13 | 0.093 | 0.168 | 0.429 | 0.051 | -0.674 (active)
18 | MXRA7 (UniProt P84157) | 0.098 | 0.048 | -0.064 | -0.012 | 0.116 | 0.075 | -0.083 | -0.049 | -0.011 | -0.045
19 | NFYC (UniProt Q13952) | -0.023 | -0.042 | -0.023 | -0.09 | -0.046 | 0.019 | -0.061 | -0.087 | 0.046 | 0.332 (active)
20 | NPM3 (UniProt O75607) | -0.057 | -0.016 | -0.004 | 0.045 | – | 0.078 | 0.053 | 0.052 | 0.088 | -0.521 (active)
21 | NFYB (UniProt P25208) | 0.07 | -0.051 | 0.019 | 0.016 | – | 0.054 | -0.007 | -0.043 | 0.026 | 0.411 (active)
22 | NDUFB1 (UniProt O75438) | 0.034 | 0.024 | 0.06 | – | -0.043 | -0.052 | – | 0.065 | 0.059 | 0.158
23 | NOP53 (UniProt Q9NZM5) | -0.209 | 0.018 | 0.303 | 0.212 | 0.411 | 0.233 | 0.089 | 0.321 | -0.016 | -1.19 (active)
24 | NBN (UniProt O60934) | -0.009 | -0.008 | -0.147 | -0.028 | -0.062 | -0.025 | 0.007 | 0.009 | -0.029 | -0.02
25 | MRPS26 (UniProt Q9BYN8) | -0.09 | 0.008 | 0.007 | -0.049 | -0.143 | 0.03 | 0.137 | 0.037 | – | -0.133
26 | NMD3 (UniProt Q96D46) | 0.001 | -0.046 | 0.017 | -0.049 | -0.104 | -0.069 | -0.141 | -0.026 | -0.064 | -0.392 (active)
27 | OTUD4 (UniProt Q01804) | 0.007 | 0.008 | -0.029 | 0.1 | 0.013 | 0.035 | 0.052 | 0.128 | -0.033 | 0.244
28 | NFATC3 (UniProt Q12968) | -0.116 | 0.01 | -0.406 (active) | 0.386 (active) | -0.105 | -0.209 | 0.145 | 0.053 | 0.015 | -0.036
29 | NUMA1 (UniProt Q14980) | -0.107 | -0.051 | -0.123 | 0.149 | 0.073 | -0.173 | -0.02 | 0.202 | -0.018 | -0.58 (active)
30 | OSTC (UniProt Q9NRP0) | -0.002 | -0.013 | -0.022 | 0.004 | -0.055 | -0.377 (active) | -0.046 | -0.023 | -0.031 | 0.119
31 | NMT2 (UniProt O60551) | 0.006 | 0.064 | -0.031 | -0.017 | -0.022 | -0.125 | -0.019 | 0.053 | 0.037 | 0.01
